# Assay outcomes: PubChem, several laboratories
# S1P4 ag – agonists of human S1P4 receptor. O95977. S1P4-expressing cell line, agonist reporter assay. activation, % at 4.98 µM. hit rate 0.35% among 220,000; in the data active = activation above about 11%
# Target sequence (O95977 whole entry, looked up): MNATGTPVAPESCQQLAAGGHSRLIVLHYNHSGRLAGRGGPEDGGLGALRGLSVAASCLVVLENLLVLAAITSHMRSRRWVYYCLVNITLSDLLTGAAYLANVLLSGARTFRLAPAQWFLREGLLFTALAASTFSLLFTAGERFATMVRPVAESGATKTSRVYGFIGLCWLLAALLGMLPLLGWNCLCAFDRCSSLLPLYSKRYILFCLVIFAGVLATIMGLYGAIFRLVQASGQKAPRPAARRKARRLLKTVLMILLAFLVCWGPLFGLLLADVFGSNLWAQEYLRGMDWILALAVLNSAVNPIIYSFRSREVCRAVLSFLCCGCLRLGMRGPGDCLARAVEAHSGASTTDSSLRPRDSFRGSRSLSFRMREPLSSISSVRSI
# PGE2 EP2 inh – inhibitors of human EP2 prostaglandin E2 receptor. P43116. AID 1422. C6 glioma cells expressing human EP2, cAMP TR-FRET; cells stimulated with saturating PGE2. hit rate 0.52% among 260,000. inhibition, % at 25 µM;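 active = percent inhibition above 40 after rounding to a whole number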;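 also: rat C6 glioma host cells with rolipram phosphodiesterase inhibitor present; the protocol text gives 20 µM as final concentration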
# S1P4 antagonist – blocks the human S1P4 receptor; O95977; S1P4-expressing cells, antagonist mode, reporter read-out; inhibition, % at 4.98 µM; hit rate 0.26% among 220,000; AID 1510; in the data active = inhibition above about 29%
# EP2 modulator – modulates human prostaglandin E2 receptor EP2 signaling | P43116 | EP2-expressing cells, cAMP HTRF FRET, PGE2 co-stimulation | hit rate 0.83% among 260,000 | AID 940 | induction, % at 25 µM;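 active = compounds whose cAMP rise, as percent of the full-agonist control response, exceeds 60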;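 also: rat C6 glioma line stably carrying human EP2 under a CMV promoter; the protocol text gives 20 µM as final concentration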
# S1P3 antag – blocks the human S1P3 receptor. Q99500. CHO S1P3 NFAT-BLA reporter, FRET fluorescence, antagonist mode. inhibition, % at 4.98 µM. hit rate 0.27% among 170,000;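 active = inhibition above the plate cutoff, the mean inhibition of test wells on that plate plus 3 SD, cut at about 28% in these data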;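 also: cells challenged with S1P at its EC80 of 0.8 µM; blue over green emission ratio from cleaved BLA substrate after 4 h stimulation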
# EP2 confirm – human EP2 receptor cAMP induction, negative in counter-screens | shares compounds with EP2 modulator | C6 glioma EP2 cells, cAMP HTRF induction; plus low (about EC15) PGE2 agonist | calls only at 20 µM (by protocol) | hit rate 47% among 1,300;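 active = cAMP induction above 50% in the main assay while under 30% in all four parallel counter assays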;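 also: rat C6 glioma cells stably expressing human EP2 receptor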
# Numbers stand for hits; n = inactive; x = no result given; + = active, no number. Rows were chosen to be rich in hits. Some 2% of all compounds tested hit in one or more screens of this group.
SMILES,S1P4 ag,PGE2 EP2 inh,S1P4 antagonist,EP2 modulator,S1P3 antag,EP2 confirm
Nc1nc(/C=C/c2ccc(F)cc2)nc(-c2ccccc2O)n1,n,n,n,n,n,x
c1ccc2c(c1)OCC(c1csc3ncnc(N4CCCCC4)c13)O2 (centres undefined),n,n,n,84,x,+
Cc1nn2c(N3CCN(C(=O)c4ccco4)CC3)cc(C(C)(C)C)nc2c1-c1ccccc1,n,n,n,78,n,+
S=c1[nH]nc(-c2ccc(Br)o2)n1Cc1ccccc1,n,n,n,62,x,n
COc1ccc2cc3c(N)nn(C(=O)C4CCC(C(C)(C)C)CC4)c3nc2c1 (centres undefined),n,n,n,69,n,n
CCc1ccc(OCCCC(=O)Nc2nnc(C(C)C)s2)cc1,x,n,x,n,x,x
Fc1cccc(CSc2ncnc3c2oc2ccccc23)c1,n,n,n,80.0,n,n
Cc1cc(C)c(O)c(Cc2cccc(Cc3cc(C)cc(C)c3O)c2O)c1,x,n,x,n,x,x
CC1Cc2ccccc2N1CC(=O)NC(c1ccccc1)c1ccccc1 (centres undefined),n,n,n,72,n,+
Cc1sc(NC(=O)CN2CCOCC2)c(C(=O)c2ccccc2)c1C,n,n,n,69,x,n
NC(=O)CSc1nc2cccnc2n1C1CCCCC1,x,n,x,n,x,x
CCOC(=O)c1cc(CC)sc1NC(=O)c1cc(OC)c(OC)c(OC)c1,n,n,n,67.8,x,+
CCSc1n[nH]c2nc3c(c(=O)n12)C1(CCCC1)Cc1ccccc1-3,n,n,n,n,x,x
O=C1C=Cc2ccccc2/C1=C\c1c(O)[nH]c(=S)[nH]c1=O,x,n,x,n,x,x
O=S(=O)(Nc1ccccc1N1CCCCC1)c1ccc(Cl)s1,n,n,n,68.8,x,n
Nn1cnc2c(c1=O)C1(CCCCC1)Cc1ccccc1-2,n,n,n,73.2,n,n
COC(=O)CSc1nc2c(c(-c3ccco3)c1C#N)CCCC2,n,n,n,n,n,x
CC12CCCC(O)(C1)C1CC(C)(C)C1CC2 (centres undefined),x,n,x,n,x,n
Cn1c(COc2ccc(Cl)cc2)nnc1SCC(=O)N1CCCC1,x,n,x,n,x,x
Nc1[nH]n2c(=O)c3c(nc2c1N=Nc1ccccc1)CCCC3,n,n,n,90,x,+
CC(=O)Oc1ccc2ccccc2c1C(NC(=O)Cc1ccccc1)c1ccccc1 (centres undefined),n,n,n,65,x,n
CCOC(=O)c1sc(NC(=O)CCN2CC(C)OC(C)C2)c(C(=O)OCC)c1C (centres undefined),n,x,n,n,x,n
Cc1ccc(Nc2nc(CSc3nnc(-c4ccccc4C)n3C)cs2)cc1,n,n,n,70.8,n,+
Nc1c(C(=O)NCc2ccccc2)c2nc3ccccc3nc2n1CCCN1CCOCC1,n,n,n,77,n,n
NC(=O)CCn1c(=O)sc2ccccc21,x,n,x,n,x,x
SMILES,S1P4 ag,PGE2 EP2 inh,S1P4 antagonist,EP2 modulator,S1P3 antag,EP2 confirm
CCOC(=O)c1c(NC(=O)CN2CCCCC2)sc2c1CCN(C(=O)OCC)C2,n,x,n,70,n,+
COCCN(C(=O)CCC1CCCC1)c1nnc(-c2ccc(F)cc2)s1,x,n,x,n,x,x
COc1ccc(-c2nc3c(c(=O)[nH]c(=O)n3Cc3ccccc3)n2Cc2ccccc2)cc1,n,n,n,74,x,+
CCOC(=O)c1c(NC(=O)Cc2cccs2)sc(C)c1C,n,n,n,62,n,n
O=C(CSc1nnc(-c2cccnc2)n1-c1ccc(Cl)cc1)NC1CCCC1,x,n,x,n,x,x
CCOC(=O)C(Cc1ccccc1)(NC(C)=O)C(=O)OCC,n,n,n,85,x,n
CCC(c1nnnn1CC1CCCO1)N(Cc1ccco1)Cc1cc2cccc(C)c2[nH]c1=O (centres undefined),x,n,x,n,x,x
CC1=C[N+](=O)c2ccccc2[N+]1=O,x,n,x,107,x,n
COCCOC(=O)CSc1nc2cc(C)ccc2cc1C#N,x,n,x,n,x,x
O=c1c2c(n3cnnc3n1-c1ccccc1)-c1ccccc1CC21CCCC1,n,n,n,n,n,x
CCCC(c1nnnn1Cc1ccco1)N(Cc1cc2cc(C)ccc2[nH]c1=O)C1CCCCC1 (centres undefined),x,n,x,n,x,x
O=C(CN1C(=O)C(=O)c2ccccc21)OCN1C(=O)c2ccccc2C1=O,n,n,n,n,n,x
Cc1ccccc1NC(=S)N(Cc1ccco1)C(C)c1cccs1 (centres undefined),n,n,n,n,n,n
C[C@H]1CC[C@@H](C(C)(C)O)CC2=C1CC[C@@H]2C,x,n,x,n,x,n
C(=N/n1c2ccccc2c2ccccc21)/c1ccco1,n,n,n,65.0,n,+
Cc1cccc(OCC(=O)Nc2ccccc2N2CCCCC2)c1,n,n,n,n,n,x
OCCCNc1nc(-c2ccc(Br)cc2)nnc1-c1ccc(Cl)cc1,n,n,n,95,n,+
Cc1ccc(N(CCc2ccccn2)N=O)cc1,x,n,x,n,x,x
CC(=O)c1ccc(NC(=O)CSc2nnc(-c3cccnc3)o2)cc1,x,n,x,n,x,x
CC(C)C(=O)c1cc2c(cc1NC(=O)c1ccccc1)OCCO2,n,n,n,71,x,+
COc1cccc(-c2cc(C(F)(F)F)n3ncc(C(=O)NCc4ccc5c(c4)OCO5)c3n2)c1,x,n,x,n,x,x
COC(=O)c1ccc(NC(=O)CSc2nnc3n(CC(=O)N4CCCC4)c4ccccc4n23)cc1,x,n,x,n,x,x
CCN(CC)C(=O)Cn1nc2c3ccccc3nc(C3CC3)n2c1=O,x,x,x,n,x,x
O=C(CSc1nc2ccccc2c(=O)[nH]1)Nc1ccc(C(=O)O)cc1,n,n,n,n,n,x
O=C(CCc1c[nH]c2ccccc12)OCC(=O)c1ccc2ccccc2c1,x,n,x,n,x,x
SMILES,S1P4 ag,PGE2 EP2 inh,S1P4 antagonist,EP2 modulator,S1P3 antag,EP2 confirm
CC(=C\c1ccccc1)/C=C1/SC(=S)N(C(C(=O)O)C(C)C)C1=O (centres undefined),n,n,n,n,n,+
CCc1cc2c(C)cc(C)cc2nc1SCC(=O)Nc1ccc2c(c1)OCO2,x,n,x,n,x,x
O=c1cc(O)c2ccc(O)cc2o1,n,n,n,n,n,x
CC1=CN2C(=N)/C(=C/c3ccco3)C(=O)N=C2S1,n,n,n,n,n,x
O=C1NC2(CCN(C(=O)CCc3cc(Cl)no3)CC2)Nc2ccc(Cl)cc21,x,n,x,n,x,x
CN(Cc1cc(Br)cc(Br)c1O)Cc1c(O)ccc2ccccc12,x,n,x,62,x,n
O=c1c2c(n3cnnc3n1C1CCCCC1)-c1ccccc1CC21CCCCC1,n,n,n,68.5,x,+
N#Cc1cnc(SCc2ccccc2)nc1N,x,n,x,n,x,x
C=CCn1c(=S)[nH]c2sccc2c1=O,n,n,n,n,n,n
CCn1ncc(S(=O)(=O)N2CCCC(COc3cccc(OC)c3)C2)c1C (centres undefined),x,n,x,n,x,x
